Over roughly 33,000 sequences, “E-score (-0.5 to 0.5)” has its median near -0.041; the highest 2% begin near 0.37. This is one part of a sample in which the highest values are shown more often than they occur.
Biological target: T1, Ecm22 (UniProt Q05958)
T1 sequence: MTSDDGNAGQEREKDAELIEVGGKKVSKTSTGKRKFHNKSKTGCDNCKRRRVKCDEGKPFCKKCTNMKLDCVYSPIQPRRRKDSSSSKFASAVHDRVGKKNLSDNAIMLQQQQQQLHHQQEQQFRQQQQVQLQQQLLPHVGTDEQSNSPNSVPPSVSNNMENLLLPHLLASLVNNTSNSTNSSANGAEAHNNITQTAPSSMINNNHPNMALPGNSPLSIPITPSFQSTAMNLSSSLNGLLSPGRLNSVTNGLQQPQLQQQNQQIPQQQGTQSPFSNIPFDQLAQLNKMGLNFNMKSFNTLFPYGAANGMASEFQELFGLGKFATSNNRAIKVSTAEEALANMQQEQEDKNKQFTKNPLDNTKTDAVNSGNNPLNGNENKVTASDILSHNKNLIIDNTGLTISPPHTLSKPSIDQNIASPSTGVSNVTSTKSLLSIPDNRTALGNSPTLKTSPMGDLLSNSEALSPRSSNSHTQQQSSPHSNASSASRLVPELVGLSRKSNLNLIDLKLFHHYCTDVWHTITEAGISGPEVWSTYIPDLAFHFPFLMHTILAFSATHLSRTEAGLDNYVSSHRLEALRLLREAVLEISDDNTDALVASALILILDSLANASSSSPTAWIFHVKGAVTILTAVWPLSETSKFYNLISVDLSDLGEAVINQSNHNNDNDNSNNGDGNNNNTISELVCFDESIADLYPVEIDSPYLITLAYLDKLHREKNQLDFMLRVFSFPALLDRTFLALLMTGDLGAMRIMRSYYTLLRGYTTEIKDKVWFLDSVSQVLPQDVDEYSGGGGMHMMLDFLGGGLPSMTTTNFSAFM
Assay: PBM E-score (8-mer binding enrichment) (E-score (-0.5 to 0.5)); higher = stronger / more preferred TF binding
Details: protein concentration: 200 nM; construct: GST-full length
Description: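 Universal 'all 10-mer' protein binding microarrays (Agilent AMADID 015681) probed with GST-tagged S. cerevisiae TFs (full-length or DBD) made by in vitro transcription/translation (PURExpress), about 100-200 nM. Bound TF was detected with fluorescent anti-GST. Each ungapped 8-mer (which stands for itself and its reverse complement) is scored by the PBM enrichment score (E-score), a modified Wilcoxon-Mann-Whitney statistic from -0.5 to +0.5, computed with the Universal PBM Analysis Suite. Scale: above 0.35 generally sequence-specific binding.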

Sequence | PBM E-score
ATCTGTAG | -0.116
ACTCGTCC | -0.139
AGGAACCG | 0.0955
GCGAGTAA | 0.114
AGCAACGG | 0.203
CCGTACGG | 0.378
ACGACAGC | 0.319
ATCGACGA | -0.00044
ATGCGTCA | 0.0653
AGGGAACA | -0.166
GGTATTTA | -0.00022
AGACGACA | 0.0702
AATTCGTC | 0.0772
CGCTACGA | 0.456
CCAAGGCA | -0.0888
ACGTTAAA | 0.213
ACTTTTAT | -0.217
GATACAAA | 0.163
AGCGTTCA | -0.121
GAACGAGC | 0.483
ACGACGTC | 0.393
AAAGGTCG | 0.00556
GATCGTAA | 0.387
GTGTACCA | 0.0289
ACACGAAT | 0.217

Sequence | PBM E-score
CTCTACGA | 0.37
CACTCGAA | 0.0641
AAAATACG | 0.372
CTCAACAG | -0.193
GCCCAACC | 0.0862
CACCTTAC | -0.0784
GGTCCACC | -0.214
CCGTCGTC | 0.0655
ATCCGTTA | 0.177
CGAACGAA | 0.393
TACGACAA | 0.455
ATACAGAG | -0.0254
AATCTCGG | 0.129
TCCGCCAA | -0.121
CGCGGATA | 0.188
TTATAGAA | -0.0153
AGCGACCT | 0.0578
ACGATCGC | 0.327
CCTTTCAA | -0.203
CGTATGAA | 0.415
GAATCGCA | -0.0229
ATAACGGC | 0.146
GAGTACAA | 0.0511
ACATTCGA | 0.0496
AGGTCAGA | -0.204

Sequence | PBM E-score
CACTCGGA | 0.198
GATCGTTA | 0.211
ACACGATG | 0.17
CCTCGTTC | 0.474
AGGACGTG | -0.194
ACCGTAGA | 0.0719
ACGACCTC | 0.337
CGCGAGAG | 0.233
ACGACGCC | 0.33
AAGGAACT | -0.0399
ACACCCCT | -0.271
TCGTAGAA | 0.384
GTAAACGA | 0.485
CGAAACGA | 0.424
AGTTGTCA | -0.0616
ATGGTTAG | -0.0935
AAGAGTAG | -0.211
GTTAAGCA | -0.0308
ATATACGA | 0.49
ATTGCTTC | 0.0317
CGCTCGTA | 0.467
TAACGATA | 0.367
AATGTGCT | 0.00418
GCAGCGCA | -0.0703
AGTATGGC | -0.0838

Sequence | PBM E-score
AGTTTAAC | 0.09
GCCGTTCA | 0.229
CAGTTCCA | -0.0209
GTTAGACA | -0.137
CTCCGTTA | 0.0433
ACGTACGA | 0.441
CCGAACAA | 0.127
AAAAACGG | 0.13
CAATGGGC | -0.209
ACGCAGAT | 0.194
CGTTAAAC | 0.392
GACGATGA | -0.0197
CCGAAACG | 0.288
AAACGACT | 0.437
GTACGAGA | 0.482
ACTGGGGC | -0.276
ATAAACTA | 0.0319
ATTCTGGG | -0.192
GGCAACTA | -0.282
ATGGTCTG | -0.0872
CGATCAGC | 0.09
AAACTGTT | -0.124
GACGAGAA | 0.138
GCGAGTAC | 0.324
GCATAGGC | -0.178

Sequence | PBM E-score
CTGGCTCC | -0.202
GTACGATA | 0.456
GACACCTC | 0.148
AGACTCAC | -0.22
CGGATCTA | 0.0938
GTACGAAA | 0.467
ACCTTTCG | 0.094
ACGTACAG | 0.186
ACTCGTAG | 0.34
CGCACGCA | 0.141
TCCAATCA | -0.115
CCGCCACA | -0.107
ATACGGGG | 0.386
TACTGACA | 0.0366
CTACGGCC | 0.018
GGTACTAC | 0.0611
TCCAGCGA | -0.115
GGCCTCCC | -0.0791
AATCGTTA | 0.269
CCGTATCG | 0.291
ATGACGTG | -0.166
GCATGCCA | 0.0106
GGGTCGTA | 0.439
CCTTACGA | 0.383
CTTAACGA | 0.432

Sequence | PBM E-score
ACCGAGTG | 0.159
CCATTGGA | -0.162
GACCAGGA | -0.0856
CCGAGGCA | 0.0444
GGTATATA | 0.168
ATGTCGTA | 0.446
CCATTTTC | -0.105
CCAAGACA | -0.257
ACCATAGC | -0.261
ACCGTATG | 0.325
AGCTAACA | -0.248
AGTATGAC | 0.0876
GAACGACC | 0.451
CCACTCGC | 0.184
CTCGCAGA | 0.0487
ACCTTTCA | -0.0376
ACCCGTAC | 0.374
GACGATTA | 0.0551
GTTCGTCA | 0.0919
ATTATACG | 0.476
AGTAGGCC | 0.00266
ACGAGCGG | 0.386
AGTAGTCG | 0.238
ACGACGTA | 0.414
AGTACGAC | 0.443

Sequence | PBM E-score
CGATATGC | 0.188
ACGAACAC | 0.318
AGCAACGC | 0.0942
ATACGAGC | 0.49
GGCGTTCA | 0.00425
AACGTCGA | 0.178
ACGTCGCG | 0.162
AGTCGAAC | 0.0504
CCTTGGCG | -0.159
CCGGAATC | -0.169
CGTACGAC | 0.444
AAAGCCTG | -0.228
GAAACAAA | -0.0214
CGTACACC | 0.37
ACCGACGG | 0.196
AGTAAATA | 0.00942
ACGACTCG | 0.39
ACCCATTC | -0.0208
AAAACGTA | 0.164
TTAACGAA | 0.411
AACCAATT | -0.233
CAGGAGAC | 0.0295
GGTCTAAC | -0.0964
CTAACCGC | 0.0805
